The record followed here is PubChem BioAssay (Tox21).

Experiment [1] is described as follows: qHTS assay for small molecule agonists of the p53 signaling pathway (AID 651631; calls by dose curve; note: nearly all actives have a fitted effect of over 15% in size; note: potency is the fitted concentration of half-maximal effect). Summed up:
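p53RE-bla HCT-116 cells; compounds 16 h, 37 °C; LiveBLAzer B/G FRET substrate 2 h RT; fluorescence intensity read-out, qHTS format.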
On the technique in general: In qHTS, concentration-response curves come from the screen itself.

Experiment [2] is described as follows: qHTS assay for small molecules that induce genotoxicity in human embryonic kidney cells expressing luciferase-tagged ATAD5 (AID 651632). Note: nearly all actives have a fitted effect of over 15% in size. Note: potency is the fitted concentration of half-maximal effect. Summed up: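 HEK293T cells carrying luciferase-tagged ATAD5 were given compound or DMSO vehicle and incubated 16 hr at 37C, 5% CO2. Luciferase activity was read after 30 min at room temperature with Amplite; a rise signals genotoxic stress.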

The nature of experiment [3]: qHTS assay for small molecule agonists of the p53 signaling pathway - cell viability (AID 651633; calls by dose curve; note: nearly all actives have a fitted effect of over 30% in size; note: potency is the fitted concentration of half-maximal effect). Summed up: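 p53RE-bla cells, seeded at 4,000 per well and rested 5 h at 37 C/5% CO2, received compounds in DMSO for 16 h at 37 C. CellTiter-Glo was then added, and luminescence was read after 30 min at room temperature to gauge cytotoxicity.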
Experiment [4] is described as follows: qHTS assay for small molecules that induce genotoxicity in human embryonic kidney cells expressing luciferase-tagged ATAD5 - cell viability (AID 651634; calls by dose curve; note: nearly all actives have a fitted effect of over 25% in size). Summed up:
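HEK293T cells carrying luciferase-tagged ATAD5, 2,000 cells/well, exposed to compound for 15.5 hr at 37C. Viability read as live-cell protease activity by CellTiter-Fluor fluorescence after 30 min at 37C.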

Experiment [5] can be described thus: qHTS assay for small molecule disruptors of the mitochondrial membrane potential - cell viability (AID 720634; calls by dose curve;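 note: human HepG2 liver cancer cells; series mostly up to about 83 µM; nearly all actives have a fitted effect of over 20% in size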). Summed up: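 HepG2 cells, 2,000 per well, attached overnight, then treated 1 hr at 37 C, 5% CO2. Viability read as ATP by CellTiter-Glo luminescence after 30 min at room temperature. Read in the same wells as the m-MPI membrane-potential dye assay.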

Experiment [6] in a line: qHTS assay for small molecule disruptors of the mitochondrial membrane potential (AID 720635). Note: potency is the fitted concentration of half-maximal effect. Summed up:
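HepG2 cells (2,000/well) attached overnight at 37C, then took compound for 1 hr at 37C, 5% CO2. Mito-MPS dye was added for 30 min; fluorescence was read at 490/535 nm (monomers) and 540/590 nm (aggregates).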

A short description of experiment [7]: qHTS assay to test for compound auto fluorescence at 590 nm (red) in HepG2 cells (AID 720674). Summed up: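 Rose Bengal sodium served as the red fluorophore standard. HepG2 monolayers (overnight attachment, MEM with 10% FBS) were exposed to test compounds for 1 hr at 37 C and read at Ex 540/Em 590 nm.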
Experiment [8] is described as follows: qHTS assay to test for compound auto fluorescence at 535 nm (green) in HepG2 cells (AID 720675).
A short description of experiment [9]: qHTS assay to test for compound auto fluorescence at 590 nm (red) in HEK293 cells (AID 720679). Summed up: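 HEK293 cells (2,000/well, medium with 10% dialyzed FBS) attached for 4-5 hr at 37C, received 23 nL compound and were incubated overnight at 37C, 5% CO2. Red fluorescence was then read at 540/590nm Ex/Em, referenced to Rose Bengal sodium.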
Experiment [10] can be described thus: qHTS assay to test for compound auto fluorescence at 535 nm (green) in HEK293 cells (AID 720680).
Experiment [11] in a line: qHTS assay to test for compound auto fluorescence at 460 nm (blue) in HEK293 cell free culture (AID 720681). Summed up: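 Test compounds were pinned into cell-free culture medium (DMEM with 10% FBS) and fluorescence was read directly at Ex/Em 405/460 nm. Signals were expressed as fluorescence equivalents of triamterene, with DMSO vehicle as control.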
A short description of experiment [12]: qHTS assay to test for compound auto fluorescence at 590 nm (red) in HEK293 cell free culture (AID 720683). Summed up: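 Tox21 10K library compounds were pinned into cell-free DMEM with 10% FBS and fluorescence was read at excitation 540 nm. Activity is expressed as Rose Bengal sodium equivalency.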
The nature of experiment [13]: qHTS assay to test for compound auto fluorescence at 590 nm (red) in HepG2 cell free culture (AID 720684). Summed up:
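Red fluorescence (540 nm excitation, 590 nm emission) was measured after compound transfer into cell-free MEM supplemented with 10% FBS. Values are equivalencies against Rose Bengal sodium.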

Experiment [14] is described as follows: qHTS assay to test for compound auto fluorescence at 460 nm (blue) in HepG2 cell free culture (AID 720685). Summed up: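 Compound (23 nL) or DMSO pinned into cell-free MEM with 10% FBS; blue fluorescence read at 405/460 nm excitation/emission, expressed as auto-fluorescence equivalency to triamterene.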
Experiment [15] in a line: qHTS assay to test for compound auto fluorescence at 535 nm (green) in HepG2 cell free culture (AID 720686).
The nature of experiment [16]: qHTS assay to test for compound auto fluorescence at 460 nm (blue) in HepG2 cells (AID 720687). Summed up:
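Cells (2,000/well in MEM with 10% FBS) attached overnight at 37 C, then were exposed to compound or DMSO for 1 hr at 37 C, 5% CO2. Fluorescence read at Ex/Em 405/460 nm, expressed as triamterene-equivalent signal.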

Experiment [17] deals with Glucocorticoid receptor (Homo sapiens) (UniProt P04150). Put plainly: qHTS assay to identify small molecule agonists of the glucocorticoid receptor (GR) signaling pathway (AID 720691; active = well fitted activation curve with a large enough effect in the signal ratio in the repeat runs, not every such curve was filed as active; the % refers to the signal ratio). Summed up: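 GR-bla HeLa cells carrying a GRE-driven beta-lactamase reporter, exposed to compounds for 18 h at 37 C. Reporter activation read as fluorescence after 2 h with LiveBLAzer B/G FRET substrate at room temperature.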
Chain of Glucocorticoid receptor (Homo sapiens) (P04150 whole entry, looked up): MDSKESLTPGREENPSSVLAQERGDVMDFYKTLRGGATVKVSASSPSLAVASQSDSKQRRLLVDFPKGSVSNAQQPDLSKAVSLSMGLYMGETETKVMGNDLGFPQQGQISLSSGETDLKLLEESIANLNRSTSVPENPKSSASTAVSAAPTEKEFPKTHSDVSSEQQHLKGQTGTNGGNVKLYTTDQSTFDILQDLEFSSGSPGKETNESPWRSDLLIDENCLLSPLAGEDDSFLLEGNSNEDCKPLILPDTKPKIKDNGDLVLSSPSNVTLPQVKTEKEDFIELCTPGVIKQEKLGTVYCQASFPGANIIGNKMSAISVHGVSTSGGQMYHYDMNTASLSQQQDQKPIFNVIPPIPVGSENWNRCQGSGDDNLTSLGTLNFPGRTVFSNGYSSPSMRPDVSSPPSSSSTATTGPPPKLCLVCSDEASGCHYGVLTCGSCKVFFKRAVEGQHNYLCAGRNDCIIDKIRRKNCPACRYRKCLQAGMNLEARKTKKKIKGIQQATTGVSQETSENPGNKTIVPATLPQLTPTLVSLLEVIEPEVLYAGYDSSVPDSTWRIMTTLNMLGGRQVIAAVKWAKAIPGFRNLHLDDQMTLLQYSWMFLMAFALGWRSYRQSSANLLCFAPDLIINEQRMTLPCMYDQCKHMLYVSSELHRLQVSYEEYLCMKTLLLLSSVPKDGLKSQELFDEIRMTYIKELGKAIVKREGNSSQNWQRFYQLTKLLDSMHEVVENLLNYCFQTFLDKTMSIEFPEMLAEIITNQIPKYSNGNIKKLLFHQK

The target is the same in experiment [18]. Briefly: qHTS assay to identify small molecule antagonists of the glucocorticoid receptor (GR) signaling pathway (AID 720692; active = well fitted inhibition curve with a large enough effect in the signal ratio in the repeat runs, not every such curve was filed as active; the % refers to the signal ratio). Summed up:
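GR-bla HeLa cells carrying a GRE-driven beta-lactamase reporter received compound after 4 h plating, then dexamethasone (5 nM final). After 18 h at 37C, the FRET substrate was loaded for 2 h at room temperature and fluorescence read.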

Experiment [19] in a line: qHTS assay to test for compound auto fluorescence at 460 nm (blue) in HEK293 cells (AID 720678). Summed up: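 HEK293 cells (2,000 per well, medium with 10% dialyzed FBS) attached for 4-5 hr at 37C, then received compound and stood overnight at 37C, 5% CO2. Blue fluorescence was read at Ex/Em 405/460 nm and expressed relative to triamterene.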
Experiment [20] in a line: qHTS assay to test for compound auto fluorescence at 535 nm (green) in HEK293 cell free culture (AID 720682). Summed up: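 Cell-free medium (DMEM, 10% FBS) receives compound or DMSO by pintool. Plate read directly at Ex 485/Em 535 nm. Signal converted to fluorescein equivalency.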

“And” between values parts separate entries of the source, which are not always exact repeats. Equal values may be shown once. Inconclusive results are not listed. Some compounds were tested as several samples or in several runs, with calls that do not always agree. The source made the active and inactive calls. Unless noted, calls come from the whole dose curve; as a rule, active = well fitted curve in the direction sought with a large enough effect in the repeat runs; inconclusive = weak or mixed curves; inactive = no such curve, though single readings can be large; an effect the other way counts as inactive or inconclusive.

Take `O=S(=O)(O)c1ccc(O)cc1`: the Potency result in experiment [1], in experiment [2], in [3], in experiment [4], in experiment [5] and in [6] was “inactive” in each case. The Potency entry in [7], in [8], in experiment [9], in experiment [10], in experiment [12] and in experiment [13] was “inactive” throughout. For the same compound, the Potency result in [15], in [17] and in experiment [18] was “inactive” throughout. Also, the compound was classed as inactive in experiment [11], in experiment [14] and in [16].
Turning to `O=CCCCC=O`, the Potency in [1] was 29.8 µM (active) and 33.2 µM (active) and 61.1 µM (active); in experiment [2], “inactive and 59 µM (active)”. The Potency entry in [3], in experiment [4], in experiment [5], in experiment [6], in [7] and in experiment [8] was “inactive” each time. In addition, the Potency entry in experiment [9], in experiment [10], in experiment [20], in [12], in [13] and in experiment [15] was “inactive” throughout. In addition, the Potency result in experiment [17] was “inactive”. For the same compound, the compound was classed as inactive in experiment [19], in [11], in [14] and in experiment [16].
Turning to `OC(CCl)CCl`, the Potency result in [1], in experiment [2], in experiment [3], in experiment [4], in experiment [5] and in experiment [7] was “inactive” each time. Besides, the Potency result in experiment [8], in experiment [9], in experiment [10], in experiment [20], in experiment [12] and in experiment [13] was “inactive” throughout. The Potency result in experiment [15], in experiment [17] and in experiment [18] was “inactive” each time. Moreover, the call in experiment [11] and in experiment [14] was inactive.
Turning to `CCCCCCCCCCCO`, the Potency entry in [1], in [2], in experiment [4], in experiment [5], in [7] and in [8] was “inactive” each time. The Potency entry in experiment [9], in experiment [10], in experiment [20], in experiment [12], in [13] and in experiment [15] was “inactive” each time. Moreover, the Potency result in experiment [3] is “inactive and 61.1 µM (active)”; in experiment [6] it was “inactive and 21.7 µM (active)”. Further, the call in experiment [19], in experiment [11] and in experiment [14] was inactive.
In the case of `CC(C)=CCCC(C)CCO` (centres undefined), the Potency result in experiment [1], in experiment [2], in [3], in experiment [4], in experiment [5] and in [7] was “inactive” in each case. In addition, the Potency result in experiment [8], in [9], in [10], in experiment [20], in experiment [12] and in experiment [13] was “inactive” in each case. In experiment [15], the Potency entry was “inactive”. The compound was classed as inactive in [11], in [14] and in experiment [16].
In the case of `C#C[C@]1(O)CC[C@H]2[C@@H]3CCc4cc(OC)ccc4[C@H]3CC[C@@]21C`, the Potency entry in [1], in [2], in experiment [3], in experiment [4], in experiment [5] and in experiment [7] was “inactive” throughout. In addition, the Potency entry in [8], in experiment [9], in [10], in [12], in [13] and in [15] was “inactive” throughout. In experiment [17], the Potency entry was “inactive”. The Potency in [6] was 19.3 µM (active). Moreover, the compound was classed as inactive in [19], in [11], in experiment [14] and in experiment [16].
`CC(C)OC=O`: the Potency result in [1], in experiment [2], in experiment [3], in [4], in experiment [5] and in experiment [6] was “inactive” in each case. Moreover, the Potency result in [7], in experiment [8], in experiment [9], in experiment [10], in [20] and in [12] was “inactive” in each case. The Potency result in [13], in [15], in experiment [17] and in experiment [18] was “inactive” each time. Further, the result in experiment [11], in experiment [14] and in [16] was inactive.
